# Measurements taken from PubChem BioAssay (EPA / NIEHS).
# Several values for one entry are separate records, joined by “and”; a condition that tells them apart may be missing. Identical values can stand only once. Some compounds were tested as several samples or in several runs, with calls that do not always agree. Activity calls are given as the source filed them. Rule for the calls: active = hit-call score of the fitted dose curve at least 0.9, where 1 is the maximum; inactive = score below 0.9.
# Experiments:
# [1] = read-out: Intercellular Adhesion Molecule 1 (ICAM1), ICAM1 (gene 3383); assay: BSK_BF4T_ICAM1: BioMAP Diversity Plus: BF4T Assay for Intercellular Adhesion Molecule 1 (ICAM1) Biomarker Activity (AID 2284260); settings: primary human bronchial epithelial cells with fibroblasts
# Summary of the method: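 ICAM-1 levels measured by ELISA after 24 h chemical treatment of bronchial epithelial cell/dermal fibroblast co-cultures, read against DMSO baseline. Overt cytotoxicity checked in parallel cultures by sulforhodamine B staining.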
# [2] = read-out: Interleukin-8 (IL8), CXCL8 (gene 3576); assay: BSK_MyoF_IL8: BioMAP Diversity Plus: MyoF Assay for Interleukin-8 (IL8) Biomarker Activity (AID 2284261); settings: primary human lung fibroblasts
# Summary of the method: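 In this multiplexed primary-cell system, fibroblasts from human lung are treated with chemicals, and IL-8 is detected by ELISA at 24 h, with DMSO serving as the negative reference.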
# [3] = read-out: CD90, THY1 (gene 7070); assay: BSK_BF4T_CD90: BioMAP Diversity Plus: BF4T Assay for CD90 Biomarker Activity (AID 2284262); settings: primary human bronchial epithelial cells with fibroblasts
# Summary of the method: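 CD90 levels by ELISA after 24 h treatment of human bronchial epithelial cell/dermal fibroblast cultures, analysed versus DMSO. Overt cytotoxicity checked in parallel cultures by sulforhodamine B staining.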
# [4] = read-out: Interleukin-1 alpha (IL1a), IL1A (gene 3552); assay: BSK_BF4T_IL1a: BioMAP Diversity Plus: BF4T Assay for Interleukin-1 alpha (IL1a) Biomarker Activity (AID 2284264); settings: primary human bronchial epithelial cells with fibroblasts
# Summary of the method: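 ELISA read-out of IL-1α from bronchial epithelial cell/dermal fibroblast co-cultures 24 h after compound addition. Increases scored against DMSO negative control. Cytotoxicity monitored by sulforhodamine B staining of parallel cultures.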
# [5] = read-out: Decorin, DCN (gene 1634); assay: BSK_MyoF_Decorin: BioMAP Diversity Plus: MyoF Assay for Decorin Biomarker Activity (AID 2284265); settings: primary human lung fibroblasts
# Summary of the method: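 Lung fibroblast cultures, 24 h chemical exposure. Decorin by ELISA, positive fitting direction, DMSO baseline.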
# [6] = read-out: KRT18 (gene 3875); assay: BSK_BF4T_Keratin818: BioMAP Diversity Plus: BF4T Assay for Keratin 818 Biomarker Activity (AID 2284266); settings: primary human bronchial epithelial cells with fibroblasts
# Summary of the method: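 Keratin 8/18 levels quantified by ELISA after 24 h chemical treatment of bronchial epithelial cell/dermal fibroblast co-cultures, fitted in positive direction relative to DMSO. Parallel SRB staining tracks overt cytotoxicity.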
# [7] = BSK_MyoF_SRB: Viability Assessment in the BioMAP Diversity Plus: MyoF Assay (AID 2284267); settings: primary human lung fibroblasts;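 note: total protein by SRB absorbance in parallel cultures as cytotoxicity measure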
# Summary of the method: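 Cytotoxicity read-out: after 10% TCA fixation, parallel human lung fibroblast cultures were stained with 0.1% SRB at 24 h post-dosing and read at 560 nm; DMSO served as baseline.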
# [8] = read-out: Matrix Metallopeptidase 1 (MMP1), MMP1 (gene 4312); assay: BSK_MyoF_MMP1: BioMAP Diversity Plus: MyoF Assay for Matrix Metallopeptidase 1 (MMP1) Biomarker Activity (AID 2284268); settings: primary human lung fibroblasts
# Summary of the method: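 MMP1 measured by ELISA 24 h after dosing primary human lung fibroblasts; cytotoxicity checked in parallel cultures by sulforhodamine B total-protein staining read at 560 nm.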
# [9] = read-out: TIMP metallopeptidase inhibitor 1 (TIMP1), TIMP1 (gene 7076); assay: BSK_MyoF_TIMP1: BioMAP Diversity Plus: MyoF Assay for TIMP metallopeptidase inhibitor 1 (TIMP1) Biomarker Activity (AID 2284269); settings: primary human lung fibroblasts
# Summary of the method: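 ELISA quantified TIMP-1 levels after 24 h dosing of primary human lung fibroblasts, with DMSO as baseline. Parallel SRB total protein staining (0.1% SRB after TCA fixation, 560 nm) flagged overt cytotoxicity.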
structure (smiles),measurement,setting,value
NS(=O)(=O)C(F)(F)C(F)(F)C(F)(F)C(F)(F)C(F)(F)C(F)(F)F,outcome,[1],inactive
same,outcome,[2],inactive
same,outcome,[3],inactive
same,outcome,[4],inactive
same,outcome,[5],inactive
same,AC50,[6],30 µM (active)
same,outcome,[6],inactive
same,AC50,[7],13.4 µM (active) and 30 µM (active)
same,outcome,[8],inactive
same,outcome,[9],inactive
OC(O)C(F)(F)C(F)(F)F,outcome,[1],inactive
same,outcome,[2],inactive
same,outcome,[3],inactive
same,outcome,[4],inactive
same,outcome,[5],inactive
same,outcome,[6],inactive
same,outcome,[7],inactive
same,outcome,[8],inactive
same,outcome,[9],inactive
O=C(O)C(F)(F)C(F)(F)C(F)(F)C(=O)O,outcome,[1],inactive
same,outcome,[2],inactive
same,outcome,[3],inactive
same,outcome,[4],inactive
same,outcome,[5],inactive
same,outcome,[6],inactive
same,outcome,[7],inactive
same,outcome,[8],inactive
same,outcome,[9],inactive
OCC(F)(F)C(F)(F)C(F)(F)CO,outcome,[1],inactive
same,outcome,[2],inactive
same,outcome,[3],inactive
same,outcome,[4],inactive
same,outcome,[5],inactive
same,outcome,[6],inactive
same,outcome,[7],inactive
same,outcome,[8],inactive
same,outcome,[9],inactive
NCC(F)(F)C(F)(F)C(F)(F)C(F)(F)C(F)(F)C(F)(F)F,outcome,[1],inactive
same,outcome,[2],inactive
same,outcome,[3],inactive
same,outcome,[4],inactive
same,outcome,[5],inactive
same,outcome,[6],inactive
same,outcome,[7],inactive
same,outcome,[8],inactive
same,outcome,[9],inactive
CC1=CC2C3C=CC(C3)C2C1C (stereo not given),outcome,[2],inactive
same,outcome,[5],inactive
same,outcome,[7],inactive
same,outcome,[8],inactive
same,outcome,[9],inactive
NC(=O)C(F)(F)C(F)(F)C(F)(F)C(F)(F)C(N)=O,outcome,[1],inactive
same,outcome,[2],inactive
same,outcome,[3],inactive
same,outcome,[4],inactive
same,outcome,[5],inactive
same,outcome,[6],inactive
same,outcome,[7],inactive
same,outcome,[8],inactive
same,outcome,[9],inactive
FC(F)(F)C(F)(F)C(F)(F)C(F)(F)C(F)(F)C(F)(F)C(F)(F)CCI,outcome,[1],inactive
same,outcome,[2],inactive
same,outcome,[3],inactive
same,outcome,[4],inactive
same,outcome,[5],inactive
same,outcome,[6],inactive
same,outcome,[7],inactive
same,outcome,[8],inactive
same,outcome,[9],inactive
CC(C)(C)c1cc(CCC(=O)NCCCCCCNC(=O)CCc2cc(C(C)(C)C)c(O)c(C(C)(C)C)c2)cc(C(C)(C)C)c1O,outcome,[2],inactive
same,outcome,[5],inactive
same,outcome,[7],inactive
same,outcome,[8],inactive
same,outcome,[9],inactive
O=C1c2c(O)ccc(Nc3ccc(CCO)cc3)c2C(=O)c2c([N+](=O)[O-])ccc(O)c21,AC50,[2],1.65 µM (active)
same,AC50,[5],9.73 µM (active)
same,AC50,[7],11 µM (active)
same,AC50,[8],11 µM (active)
same,outcome,[9],inactive
O=C(O)CCC(F)(F)C(F)(F)C(F)(F)F,outcome,[1],inactive
same,outcome,[2],inactive
same,outcome,[3],inactive
same,outcome,[4],inactive
same,outcome,[5],inactive
same,outcome,[6],inactive
same,outcome,[7],inactive
same,outcome,[8],inactive
same,outcome,[9],inactive
CCN(CC)c1ccc(C=O)c(O)c1,outcome,[2],inactive
same,outcome,[5],inactive
same,outcome,[7],inactive
same,outcome,[8],inactive
same,outcome,[9],inactive
NCC(F)(F)C(F)(F)C(F)(F)C(F)(F)C(F)(F)C(F)(F)C(F)(F)C(F)(F)F,outcome,[1],inactive
same,outcome,[2],inactive
same,outcome,[3],inactive
same,outcome,[4],inactive
same,outcome,[5],inactive
same,outcome,[6],inactive
same,outcome,[7],inactive
same,outcome,[8],inactive
same,outcome,[9],inactive
O=C=Nc1cccc2c(N=C=O)cccc12,outcome,[2],inactive
same,outcome,[5],inactive
same,outcome,[7],inactive
same,outcome,[8],inactive
same,outcome,[9],inactive
CCOC(=O)CC(=O)C(F)(F)C(F)(F)F,outcome,[1],inactive
same,outcome,[2],inactive
same,outcome,[3],inactive
same,outcome,[4],inactive
same,outcome,[5],inactive
same,outcome,[6],inactive
same,outcome,[7],inactive
same,outcome,[8],inactive
same,outcome,[9],inactive
O=C(O)C(F)(F)C(F)(F)C(F)(F)C(F)(F)C(F)(F)C(F)(F)C(F)F,outcome,[1],inactive
same,outcome,[2],inactive
same,outcome,[3],inactive
same,outcome,[4],inactive
same,outcome,[5],inactive
same,outcome,[6],inactive
same,outcome,[7],inactive
same,outcome,[8],inactive
same,outcome,[9],inactive
Cc1cc(O)c(C(C)(C)C)cc1C(C)(C)C,AC50,[2],32.8 µM (active)
same,AC50,[5],5.16 µM (active)
same,AC50,[7],5.29 µM (active)
same,AC50,[8],9.48 µM (active)
same,AC50,[9],7.71 µM (active)
O=C(c1ccccc1)c1ccc(O)cc1O,outcome,[2],inactive
same,outcome,[5],inactive
same,outcome,[7],inactive
same,outcome,[8],inactive
same,outcome,[9],inactive
NC(=O)C(F)(F)C(F)(F)C(F)(F)C(F)(F)C(F)(F)C(F)(F)C(F)(F)F,outcome,[1],inactive
same,outcome,[2],inactive
same,outcome,[3],inactive
same,outcome,[4],inactive
same,outcome,[5],inactive
same,outcome,[6],inactive
same,outcome,[7],inactive
same,outcome,[8],inactive
same,outcome,[9],inactive
O=S(=O)(OCC(F)(F)F)C(F)(F)C(F)(F)C(F)(F)C(F)(F)F,outcome,[1],inactive
same,outcome,[2],inactive
same,outcome,[3],inactive
same,outcome,[4],inactive
same,outcome,[5],inactive
same,outcome,[6],inactive
same,outcome,[7],inactive
same,outcome,[8],inactive
same,outcome,[9],inactive
Cc1cnccn1,outcome,[2],inactive
same,outcome,[5],inactive
same,outcome,[7],inactive
same,outcome,[8],inactive
same,outcome,[9],inactive
CCN(CC)c1ccc2c(c1)Oc1cc(N(CC)CC)ccc1C21OC(=O)c2ccccc21,outcome,[2],inactive
same,outcome,[5],inactive
same,outcome,[7],inactive
same,outcome,[8],inactive
same,outcome,[9],inactive
Cc1ccc(S(=O)(=O)C(I)I)cc1,outcome,[2],inactive
same,AC50,[5],5.2 µM (active)
same,AC50,[7],8.6 µM (active)
same,AC50,[8],11.2 µM (active)
same,AC50,[9],5.97 µM (active)
C[C@]12CC[C@H]3C(=CCc4cc(O)ccc43)[C@@H]1CCC2=O,outcome,[2],inactive
same,outcome,[5],inactive
same,outcome,[7],inactive
same,outcome,[8],inactive
same,outcome,[9],inactive
COC(F)(C(F)F)C(F)(F)F (stereo not given),outcome,[1],inactive
same,outcome,[2],inactive
same,outcome,[3],inactive
same,outcome,[4],inactive
same,outcome,[5],inactive
same,outcome,[6],inactive
same,outcome,[7],inactive
same,outcome,[8],inactive
same,outcome,[9],inactive
Cc1ccc(O)c(-n2nc3ccccc3n2)c1,outcome,[2],inactive
same,outcome,[5],inactive
same,outcome,[7],inactive
same,outcome,[8],inactive
same,outcome,[9],inactive
NC(=O)C(F)(F)C(F)(F)C(F)(F)C(F)F,outcome,[1],inactive
same,outcome,[2],inactive
same,outcome,[3],inactive
same,outcome,[4],inactive
same,outcome,[5],inactive
same,outcome,[6],inactive
same,outcome,[7],inactive
same,outcome,[8],inactive
same,outcome,[9],inactive
O=C=NCc1cccc(CN=C=O)c1,outcome,[2],inactive
same,outcome,[5],inactive
same,outcome,[7],inactive
same,outcome,[8],inactive
same,outcome,[9],inactive
CCOC(C=C(C)CCC=C(C)C)OCC,outcome,[2],inactive
same,AC50,[5],0.016 µM (active)
same,AC50,[7],30.4 µM (active)
same,AC50,[8],31.3 µM (active)
same,AC50,[9],3.97 µM (active)
O=C(O)C(F)(F)OC(F)(F)C(F)(F)OC(F)(F)C(F)(F)OC(F)(F)F,outcome,[1],inactive
same,outcome,[2],inactive
same,outcome,[3],inactive
same,outcome,[4],inactive
same,outcome,[5],inactive
same,outcome,[6],inactive
same,outcome,[7],inactive
same,outcome,[8],inactive
same,AC50,[9],6.35 µM (active)
same,outcome,[9],inactive
Nc1cc([N+](=O)[O-])cc(Cl)c1O,outcome,[2],inactive
same,outcome,[5],inactive
same,outcome,[7],inactive
same,outcome,[8],inactive
same,outcome,[9],inactive
CC(C)CCCC(C)CCO (stereo not given),outcome,[2],inactive
same,outcome,[5],inactive
same,AC50,[7],34.5 µM (active)
same,AC50,[8],33.7 µM (active)
same,outcome,[9],inactive
CCN(CC)c1ccc(N=Nc2ccccc2)cc1,AC50,[2],5.41 µM (active)
same,outcome,[5],inactive
same,AC50,[7],20 µM (active)
same,AC50,[8],5.14 µM (active)
same,outcome,[9],inactive
Cc1cc(C)c(O)c(C(C)(C)C)c1,outcome,[2],inactive
same,AC50,[5],35.4 µM (active)
same,AC50,[7],35.9 µM (active)
same,outcome,[8],inactive
same,AC50,[9],31.6 µM (active)
CCN(CC)c1ccc(C=O)cc1,outcome,[2],inactive
same,outcome,[5],inactive
same,outcome,[7],inactive
same,outcome,[8],inactive
same,outcome,[9],inactive
O=S(=O)(O)CCC(F)(F)C(F)(F)C(F)(F)C(F)(F)C(F)(F)C(F)(F)C(F)(F)C(F)(F)F,outcome,[1],inactive
same,outcome,[2],inactive
same,outcome,[3],inactive
same,outcome,[4],inactive
same,outcome,[5],inactive
same,outcome,[6],inactive
same,outcome,[7],inactive
same,outcome,[8],inactive
same,outcome,[9],inactive
Brc1nc2ccccc2s1,outcome,[2],inactive
same,outcome,[5],inactive
same,outcome,[7],inactive
same,outcome,[8],inactive
same,outcome,[9],inactive
O=C1C=CC(=O)N1c1ccc(Cc2ccc(N3C(=O)C=CC3=O)cc2)cc1,outcome,[2],inactive
same,outcome,[5],inactive
same,AC50,[7],3.58 µM (active)
same,AC50,[8],11.7 µM (active)
same,AC50,[9],5.94 µM (active)
